Screens from PubChem.
Compounds with a hit are over-represented: about 4.7% of the library has one in this group of screens.
Calb FLC = affects C. albicans growth with fluconazole; C. albicans CaCi-2 (fluconazole-resistant clinical isolate) + fluconazole, Alamar Blue growth, 48 h; growth inhibition, % (concentration not given with the values); hit rate 0.57% among 300,000; AID 1979;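 active = growth inhibition above about 58% in most replicates, limit read from the data, passing the limit was not always enough; inconclusive = exactly half the replicates above a set limit; inactive = most replicates below a set limit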;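 also: all wells also contain fluconazole at 8 µg/ml as a sub-toxic cotreatment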
tim10-1 inh = tim10-1 yeast growth inhibition | S. cerevisiae tim10-1 ts strain growth, BacTiter-Glo, 24 h | hit rate 2.2% among 330,000 | inhibition, % at 20 µM;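 active = inhibition of at least 40%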;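 also: mutant grown at 25 °C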
tim23-1 inh = tim23-1 yeast growth inhibition. inhibition, % at 20 µM. AID 463212. hit rate 1.3% among 330,000. S. cerevisiae tim23-1 growth, BacTiter-Glo luminescence, 24 h;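 active = growth inhibition of the mutant yeast at or above 50%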;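 also: temperature-sensitive mutant grown at 25 °C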
PfHsp90 set2 = reduces growth (ATP signal) of yeast expressing P. falciparum Hsp90. S. cerevisiae expressing PfHsp90, BacTiter-Glo ATP, 48 h; yeast lacking PDR1 and PDR3 efflux regulators. inhibition, % at 9.4 µM. hit rate 0.32% among 310,000;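 active = every replicate shows inhibition above about 80%, whatever the replicate mean, limit read from the data; inconclusive = mean inhibition reaches the set limit but some replicate falls short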
TIM10 inh = TIM10 yeast growth inhibition; S. cerevisiae TIM10 strain growth, BacTiter-Glo luminescence, 24 h; AID 463195; inhibition, % at 10 µM; hit rate 1.4% among 330,000;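 active = inhibition of 40% or more at the single tested concentration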;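 also: wild-type TIM10 isogenic control strain grown at permissive 25 °C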
SKKanGAS inh = blocks kanamycin growth of S. pyogenes SKKanGAS strain | BacTiter-Glo, 6 h | inhibition, % at 7.5 µM | hit rate 1.3% among 300,000 | AID 1662;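 active = mean replicate score, as percent of positive control median, at least 50; inconclusive = mean below 50 but one replicate at or above 50; inactive = mean and every replicate below 50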;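 also: strain carries kanamycin resistance gene driven by streptokinase promoter and grows in 40 µg/ml kanamycin; loss of luminescence reflects streptokinase promoter inhibition or plain growth inhibition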
tim10-1 conf = confirmation of tim10-1 mutant yeast growth inhibitors | AID 463213 | shares compounds with tim10-1 inh | hit rate 56% among 7,400 | inhibition, % at 20 µM | S. cerevisiae tim10-1 ts strain growth, BacTiter-Glo, 24 h;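 active = inhibition of yeast growth at or above a set limit in either of two repeat tests at 20 µM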;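 also: tim10-1 mutant grown at permissive 25 °C to find synthetic lethal compounds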
TIM10 conf = TIM10 yeast growth inhibition, confirmed; shares compounds with TIM10 inh; S. cerevisiae tim10 strain growth, BacTiter-Glo luminescence, 24 h; inhibition, % at 10 µM; hit rate 63% among 4,600;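 active = inhibition of yeast growth at or above a set limit in either of two replicates at 10 µM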; also: this counterscreen used the strain with wild-type TIM10
Of the large screens only hits and unclear results are named; the others gave an inactive call (follow-up assays come after a bar, where shown).

Cc1ccc2c(c1)C1CN(C)CCC1N2C(=O)c1cccc(S(=O)(=O)N2CC(C)CC(C)C2)c1 (stereo not given)	tim10-1 inh 47, TIM10 inh 55 | tim10-1 conf 43 | TIM10 conf 38
O=c1oc2ccccc2c(O)c1/C=C1\C=Nc2ccccc21	tim10-1 inh 65, TIM10 inh 69 | tim10-1 conf 72 | TIM10 conf inactive
c1ccc(-c2nc3ccccc3c3nc4ccccc4n23)cc1	none
CC(=O)c1cccc(CN2CCC(n3nccc3NC(=O)c3ccc4c(c3)OCO4)CC2)c1	none
Clc1ccccc1-c1nnc2sc(-c3ccncc3)nn12	none
O=C(NC1CC1(c1ccccc1)c1ccccc1)c1ccccc1 (stereo not given)	none (no result: Calb FLC, tim10-1 inh, tim23-1 inh, TIM10 inh, SKKanGAS inh)
COc1ccc(NC(=O)C(=O)c2cn(CC(=O)N3CCOCC3)c3ccccc23)cc1OC	none
COC(C/C=C\C(=O)[C@H](C)OCc1ccccc1)OC	tim10-1 inh 44, TIM10 inh 42 | tim10-1 conf 42 | TIM10 conf inactive
CS(=O)(=O)c1ccc(C(=O)OCc2nnc(-c3ccc(Cl)cc3)o2)cc1[N+](=O)[O-]	tim10-1 inh 59, TIM10 inh 51 (no result: PfHsp90 set2) | tim10-1 conf 56 | TIM10 conf 41
O=C(COc1cccc(C(F)(F)F)c1)Nc1ccc(S(=O)(=O)N2CCCC2)cc1	tim10-1 inh 50, TIM10 inh 68 (no result: SKKanGAS inh) | tim10-1 conf 53 | TIM10 conf 51
O=C1C(=Cc2cccs2)Oc2ccccc21	none (no result: Calb FLC, tim10-1 inh, tim23-1 inh, TIM10 inh, SKKanGAS inh)
CCCCn1c(N)c(N(CC(C)C)C(=O)CSCC(=O)Nc2ccc(C)cc2)c(=O)[nH]c1=O	none (no result: Calb FLC, SKKanGAS inh)
Cc1ccc(/C=N/Nc2nncc(-c3ccccc3)n2)o1	none
Cc1ccc(C(=O)Nc2cccc(C(=O)NC3CCCCC3)c2)cc1	none
Cc1ccc(C2CN=NC23CCc2ccccc2C3=O)cc1 (stereo not given)	none
Cc1ccc(COc2ccc(Br)cc2/C=N/O)cc1	tim10-1 inh 51, TIM10 inh 46 | tim10-1 conf inactive | TIM10 conf inactive
COc1ccc(/C=C/C(=O)O)cc1COc1cccc(C)c1	none
CCCc1ccc(OC(=O)c2ccc(O)cc2Cl)cc1	tim10-1 inh 51, TIM10 inh 41, SKKanGAS inh 81 | tim10-1 conf 38 | TIM10 conf 45
COc1ccc(Cl)cc1NC(=S)NC1CCCC1	none
COC(=O)C1OCOC2C(C(=O)OC)OCOC12 (stereo not given)	none (no result: Calb FLC, tim10-1 inh, tim23-1 inh, TIM10 inh, SKKanGAS inh)
S=C(NCCSCc1ccc(Cl)c(Cl)c1)Nc1ccccc1	tim10-1 inh 54, TIM10 inh 45, SKKanGAS inh 52 | tim10-1 conf inactive | TIM10 conf inactive
Cc1cccc(/C=C2\Oc3cc(OS(C)(=O)=O)ccc3C2=O)c1	tim10-1 inh 47, TIM10 inh 43 | tim10-1 conf 37 | TIM10 conf inactive
O=Cc1cccc(OC(=O)c2ccc(Cl)cc2Cl)c1	tim10-1 inh 42, TIM10 inh 45 (no result: PfHsp90 set2) | tim10-1 conf inactive | TIM10 conf inactive
C=CCc1cccc(/C=N/NC(=O)CNc2ccccc2OC)c1O	Calb FLC 93, tim10-1 inh 47, TIM10 inh 97 | tim10-1 conf inactive | TIM10 conf 47
Oc1ccc(/C=N/NC(=S)NCc2ccco2)cc1	none
Cc1cc(C(=O)NCC(c2ccco2)N(C)C)ccc1[N+](=O)[O-] (stereo not given)	none
CCOc1ccc(N2C(=O)CC(Sc3n[nH]c(-c4ccccc4)n3)C2=O)cc1 (stereo not given)	tim10-1 inh 51, TIM10 inh 57 | tim10-1 conf 53 | TIM10 conf 36
COc1ccccc1CNCC(O)(c1ccc(Cl)cc1)c1ccc(Cl)cc1	tim10-1 inh 46, TIM10 inh 52 (no result: PfHsp90 set2) | tim10-1 conf inactive | TIM10 conf 44
Cc1cccc(C(=O)/C=C2/c3ccccc3CC(C)(C)N2C)c1	none
CCOc1c(OC(C)=O)ccc(/C=C2\N=C(SCC)SC2=O)c1[N+](=O)[O-]	tim10-1 inh 50, TIM10 inh 45 | tim10-1 conf 46 | TIM10 conf 31
COc1ccc(/C=C/C(=O)C2(O)CCCCC2)cc1OC	tim10-1 inh 47, TIM10 inh 44 (no result: PfHsp90 set2) | tim10-1 conf 40 | TIM10 conf 31
Cc1ccc(S(=O)(=O)N(C)c2ccc(OCC(=O)Nc3ccc(C(=O)N(C)C)cc3)cc2)cc1C	none (no result: Calb FLC, SKKanGAS inh)
O=C(NCc1ccccn1)Nc1cccc(Cl)c1	none
CCCCn1c(=O)c2c(nc3n2CCCN3Cc2ccccc2)n(C)c1=O	none
CC(NC(=O)c1ccc(F)cc1)c1ccc2c(c1)CCCC2 (stereo not given)	none
CC(C)C[C@H]1CN=C(Nc2ccccc2)N1CC1CCC(C(C)(C)C)CC1 (stereo not given in full)	tim10-1 inh 43, TIM10 inh 42 (no result: Calb FLC, SKKanGAS inh) | tim10-1 conf 32 | TIM10 conf 42
CCCC1CC(C)(c2csc(Nc3ccc(OCC)cc3)n2)OC1=O (stereo not given)	tim10-1 inh 40, TIM10 inh 48 | tim10-1 conf inactive | TIM10 conf 46
Cc1cccn2c(=O)c(C=O)c(N3CCCCC3)nc12	none
C=C(C)COc1ccc(-c2n[nH]c(C)c2-c2ccc(OC)c(OC)c2)c(O)c1	tim10-1 inh 44, TIM10 inh 41 | tim10-1 conf 33 | TIM10 conf 38
O=C(NCC(c1ccco1)N1CCN(c2ccccc2F)CC1)c1ccc2c(c1)OCO2 (stereo not given)	none
CCCCCCCCCOC(=O)C1N2C(=O)[C@@H](NC(=O)COc3ccccc3)[C@H]2SC1(C)C (stereo not given in full)	none (no result: PfHsp90 set2)
S=C(NCCSCc1ccc(Cl)cc1Cl)Nc1ccccc1	tim10-1 inh 48, TIM10 inh 59, SKKanGAS inh 56 | tim10-1 conf 45 | TIM10 conf 53
CCC(=O)N(Cc1ccco1)c1nc(C(=O)Nc2ccc(Cl)cc2)c(C)s1	tim10-1 inh 46, TIM10 inh 44 | tim10-1 conf 35 | TIM10 conf 38
Cc1ccc(N(CC(=O)NC(C)C)C(=O)CCC(=O)Nc2nccs2)c(C)c1	none
O=C(COc1ccccc1F)Nc1ccc(S(=O)(=O)N2CCCC2)cc1	tim10-1 inh 50, TIM10 inh 44 (no result: Calb FLC, SKKanGAS inh) | tim10-1 conf inactive | TIM10 conf 33
CCCCCCCC(=O)N/N=C/c1ccc([N+](=O)[O-])o1	Calb FLC 101, tim10-1 inh 55, TIM10 inh 49 (no result: PfHsp90 set2) | tim10-1 conf 56 | TIM10 conf inactive
CCOC(=O)c1c(NC(C)=O)sc2c(O)cccc12	tim10-1 inh 45, TIM10 inh 50 | tim10-1 conf inactive | TIM10 conf 38
